The supplement of paper PMC10338343
± gives the standard deviation.

How the values were obtained:
[1] = test system: MILI (PIWIL2) piRISC loaded with L1MC piRNA (26 nt); assay: pre-steady-state target cleavage rate (min^-1); guide: L1MC piRNA 5'p-UAACUAAAUACUAUGCAAGCUGUAGG; higher = faster piRNA-guided slicing of the target;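 further: 1 nM active piRISC with 0.1 nM target library at 33 °C single turnover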
Summary of the method: (§1)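 The pre-steady-state cleavage rate was calculated from a burst-and-steady-state fit. Data came from Cleave-'n-Seq, in which […] transcribed, DNA-blocked target RNA library was mixed with 1 nM active affinity-purified piRISC carrying one synthetic guide, with or without 500 nM GTSF1 partner protein, in HEPES–potassium acetate buffer at 33 °C for 0–8 or 0–960 min. Uncleaved targets were sequenced and normalised to depth and to weakly complementary targets, three trials were pooled, and k3 was capped at 0.0001 min^-1.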

[2] = test system: EfPiwi piRISC loaded with L1MC piRNA (26 nt); assay: pre-steady-state target cleavage rate (min^-1); auxiliary factor: none (no Gtsf1); guide: L1MC piRNA 5'p-UAACUAAAUACUAUGCAAGCUGUAGG; higher = faster piRNA-guided slicing of the target
Summary of the method: as §1

[3] = test system: EfPiwi piRISC loaded with L1MC piRNA (26 nt); assay: pre-steady-state target cleavage rate (min^-1); auxiliary factor: 500 nM Ephydatia muelleri Gtsf1; guide: L1MC piRNA 5'p-UAACUAAAUACUAUGCAAGCUGUAGG; MIWI and MILI are mouse PIWI proteins and EfPiwi is from a freshwater sponge; tags in brackets are library labels; higher = faster piRNA-guided slicing of the target
Summary of the method: as §1

[4] = auxiliary factor: 500 nM mouse GTSF1
[5] = auxiliary factor: none (no GTSF1)

## UCCUGGAUGUCCUUGCAUAGUUUUUACUUA
[1]; [4]
  pre-steady-state target cleavage rate: 0.00658 ± 0.0044
[2]
  pre-steady-state target cleavage rate: < 0.0001

## UCCUGGAACAGCUUGCUAUCAUAAAUCAAA [g15:g23:cont:t1A]
[1]; [5]
  pre-steady-state target cleavage rate: < 0.0001
[2]
  pre-steady-state target cleavage rate: < 0.0001

## UCCUGGAUGUCGAAGCAUAGUAUUUAGGUA
[1]; [4]
  pre-steady-state target cleavage rate: 0.00926 ± 0.0047
[2]
  pre-steady-state target cleavage rate: < 0.0001

## UCCUGGAUGUCGAUGCACAGUAUUUAGUUA
[1]; [4]
  pre-steady-state target cleavage rate: 0.0311 ± 0.0057
[1]; [5]
  pre-steady-state target cleavage rate: 0.00443 ± 0.0024
[2]
  pre-steady-state target cleavage rate: < 0.0001

## UCCUGGAUGUCGUUACAUAGUAUUUAGUUA
[1]; [4]
  pre-steady-state target cleavage rate: 0.105 ± 0.011
[1]; [5]
  pre-steady-state target cleavage rate: 0.00442 ± 0.0022
[2]
  pre-steady-state target cleavage rate: < 0.0001

## UCCUGGAUCAGCUUGCAUAGUAUUUACUUA
[1]; [4]
  pre-steady-state target cleavage rate: 0.0636 ± 0.008
[1]; [5]
  pre-steady-state target cleavage rate: 0.00403 ± 0.0024
[2]
  pre-steady-state target cleavage rate: < 0.0001

## UCCUGGAACAGCUUGCAUCGUAUUUAGUUA
[1]; [4]
  pre-steady-state target cleavage rate: 0.0882 ± 0.013
[1]; [5]
  pre-steady-state target cleavage rate: 0.00682 ± 0.0024
[2]
  pre-steady-state target cleavage rate: 0.00791 ± 0.0048
[3]
  pre-steady-state target cleavage rate: 0.0172 ± 0.0048

## UCCUGGAUGUCGAUGCAUAGUAUUAUGUUA
[1]; [4]
  pre-steady-state target cleavage rate: 0.0412 ± 0.011
[2]
  pre-steady-state target cleavage rate: < 0.0001

## UCCUGGAUCAGGUUGCAUAGUAUUUUCAAA
[1]; [4]
  pre-steady-state target cleavage rate: 0.07 ± 0.023
[2]
  pre-steady-state target cleavage rate: < 0.0001

## UCCUGGAUGUGCUUGCAUAGUAUCUUAGUUA
[1]; [4]
  pre-steady-state target cleavage rate: 0.135 ± 0.019
[1]; [5]
  pre-steady-state target cleavage rate: 0.0069 ± 0.0028
[2]
  pre-steady-state target cleavage rate: 0.0107 ± 0.0064

## UCCUGGAUCAGCUUGCAUAGUACUUUAGUUA
[1]; [4]
  pre-steady-state target cleavage rate: 0.14 ± 0.016
[1]; [5]
  pre-steady-state target cleavage rate: 0.00672 ± 0.0027
[2]
  pre-steady-state target cleavage rate: 0.00468 ± 0.0038
[3]
  pre-steady-state target cleavage rate: 0.00735 ± 0.0023

## UCCUGGAUGUCGAAGCAUAGUUAAAUCAAA [g10:g16:cont:t1A]
[1]; [5]
  pre-steady-state target cleavage rate: < 0.0001
[2]
  pre-steady-state target cleavage rate: < 0.0001

## UCCUGGAUGUCGUUGCAUAGUAUAAUGUUA
[1]; [4]
  pre-steady-state target cleavage rate: 0.0201 ± 0.011
[2]
  pre-steady-state target cleavage rate: < 0.0001

## UCCUGGUACAGCUUGCAUAGUAUUUAAGUUA
[1]; [4]
  pre-steady-state target cleavage rate: 0.22 ± 0.041
[1]; [5]
  pre-steady-state target cleavage rate: 0.0123 ± 0.0043
[2]
  pre-steady-state target cleavage rate: 0.00555 ± 0.0052

## UCCUGGAUCAGCUUGCAUAGUAGUUUAGUUA
[1]; [4]
  pre-steady-state target cleavage rate: 0.216 ± 0.02
[1]; [5]
  pre-steady-state target cleavage rate: 0.00969 ± 0.0027
[2]
  pre-steady-state target cleavage rate: 0.011 ± 0.0045
[3]
  pre-steady-state target cleavage rate: 0.0107 ± 0.0033

## UCCUGGAUGUCGAAGCAUAGUUUUUAGUUA
[1]; [4]
  pre-steady-state target cleavage rate: 0.00892 ± 0.0039
[1]; [5]
  pre-steady-state target cleavage rate: 0.00397 ± 0.0017
[2]
  pre-steady-state target cleavage rate: < 0.0001

## UCCUGGAUGUCGAUGCAUAGUAUUUACAAA
[1]; [4]
  pre-steady-state target cleavage rate: 0.0066 ± 0.0042
[2]
  pre-steady-state target cleavage rate: < 0.0001

## UCCUGGAUGUCGUUGAAUAGUAUUUAGUUA
[1]; [4]
  pre-steady-state target cleavage rate: 0.0817 ± 0.015
[1]; [5]
  pre-steady-state target cleavage rate: 0.0047 ± 0.0024
[2]
  pre-steady-state target cleavage rate: < 0.0001

## UCCUGGAUGUCCUUGCAAAGUAAUUAGUUA
[1]; [4]
  pre-steady-state target cleavage rate: 0.018 ± 0.0064
[1]; [5]
  pre-steady-state target cleavage rate: 0.00522 ± 0.0014
[2]
  pre-steady-state target cleavage rate: < 0.0001

## UCCUGGUACAGCUUGCAUAGAAUUUACUUA
[1]; [4]
  pre-steady-state target cleavage rate: 0.0206 ± 0.011
[2]
  pre-steady-state target cleavage rate: < 0.0001

## UCCUGGAACACCUUGCAUAGUAUUUUCAAA
[1]; [4]
  pre-steady-state target cleavage rate: 0.0441 ± 0.015
[2]
  pre-steady-state target cleavage rate: < 0.0001

## UCCUGGUACAGCUUGGUUAGUAUUUAGAAA
[1]; [4]
  pre-steady-state target cleavage rate: 0.043 ± 0.016
[2]
  pre-steady-state target cleavage rate: < 0.0001

## UCCUGGAUGUCGUAGCAUAGUAUUUUGUUA
[1]; [4]
  pre-steady-state target cleavage rate: 0.0314 ± 0.01
[2]
  pre-steady-state target cleavage rate: < 0.0001

## UCCUGGAUGUCGAAGCAUAGUAUUUAGUGA
[1]; [4]
  pre-steady-state target cleavage rate: 0.0495 ± 0.015
[1]; [5]
  pre-steady-state target cleavage rate: 0.00324 ± 0.0026
[2]
  pre-steady-state target cleavage rate: < 0.0001

## UCCUGGAUCAGCUUGCAUAGUAUUAUAGUUA
[1]; [4]
  pre-steady-state target cleavage rate: 0.283 ± 0.022
[1]; [5]
  pre-steady-state target cleavage rate: 0.00669 ± 0.0028
[2]
  pre-steady-state target cleavage rate: 0.00759 ± 0.0041
[3]
  pre-steady-state target cleavage rate: 0.0796 ± 0.024

## UCCUGGAUGUCCUUCGAUAGUAUUUAGUUA
[1]; [4]
  pre-steady-state target cleavage rate: 0.00794 ± 0.0037
[2]
  pre-steady-state target cleavage rate: < 0.0001

## UCCUGCUACAGCUUGCAUAGAAUUUUCAAA
[1]; [4]
  pre-steady-state target cleavage rate: 0.0169 ± 0.0066
[2]
  pre-steady-state target cleavage rate: < 0.0001

## UCCUGGAUCAGGAAGCAUAGUAUUUAGAAA
[1]; [4]
  pre-steady-state target cleavage rate: 0.0247 ± 0.0063
[2]
  pre-steady-state target cleavage rate: < 0.0001

## UCCUGGAUGUCGAACCAUAGUAGUUUAGUUA
[1]; [4]
  pre-steady-state target cleavage rate: < 0.0001
[2]
  pre-steady-state target cleavage rate: < 0.0001

## UCCUGGAUGUCGAACCAUACGUAUUUAGUUA
[1]; [5]
  pre-steady-state target cleavage rate: < 0.0001
[2]
  pre-steady-state target cleavage rate: < 0.0001

## UCCUCCUACAGCUUGCAAUCUAUUUUCAAA
[1]; [4]
  pre-steady-state target cleavage rate: 0.0216 ± 0.0095
[2]
  pre-steady-state target cleavage rate: < 0.0001

## UCCUGGAUCAGCAACCAUAGUAUUUUCAAA
[1]; [5]
  pre-steady-state target cleavage rate: < 0.0001
[2]
  pre-steady-state target cleavage rate: < 0.0001

## UCCUCCUACAGCUUGCAUAGAAUUUUCAAA
[1]; [4]
  pre-steady-state target cleavage rate: 0.0466 ± 0.015
[2]
  pre-steady-state target cleavage rate: < 0.0001

## UCCUGGAUGUCGAAGCAUAGUAUAUUAGUUA
[1]; [4]
  pre-steady-state target cleavage rate: 0.0302 ± 0.0085
[1]; [5]
  pre-steady-state target cleavage rate: 0.00411 ± 0.0026
[2]
  pre-steady-state target cleavage rate: < 0.0001

## UCCUGGAUGUCCUUGCAUACAAUUUAGUUA
[1]; [5]
  pre-steady-state target cleavage rate: 0.00248 ± 0.0024
[2]
  pre-steady-state target cleavage rate: < 0.0001

## UCCUGGAUCAGCUUGCAUAGUAUUUACGUUA
[1]; [4]
  pre-steady-state target cleavage rate: 0.243 ± 0.027
[1]; [5]
  pre-steady-state target cleavage rate: 0.00431 ± 0.0028
[2]
  pre-steady-state target cleavage rate: 0.011 ± 0.006
[3]
  pre-steady-state target cleavage rate: 0.0133 ± 0.0044

## UCCUGGAUGAGCUUGGAUUGUAUUUAGUUA
[1]; [4]
  pre-steady-state target cleavage rate: 0.0185 ± 0.0063
[2]
  pre-steady-state target cleavage rate: < 0.0001

## UCCUGGAUGUCGAUGCAUAGUCAUUUAGUUA
[1]; [4]
  pre-steady-state target cleavage rate: 0.00452 ± 0.004
[2]
  pre-steady-state target cleavage rate: < 0.0001

## UCCUGGAAGAGCUUGCAUACUAUUUAGUUA
[1]; [4]
  pre-steady-state target cleavage rate: 0.0778 ± 0.014
[1]; [5]
  pre-steady-state target cleavage rate: 0.00312 ± 0.0024
[2]
  pre-steady-state target cleavage rate: 0.00581 ± 0.0041
[3]
  pre-steady-state target cleavage rate: 0.00438 ± 0.0026

## UCCUGGAAGAGCUUGCUUAGUAUUUAGUUA
[1]; [4]
  pre-steady-state target cleavage rate: 0.204 ± 0.016
[1]; [5]
  pre-steady-state target cleavage rate: 0.0109 ± 0.0029
[2]
  pre-steady-state target cleavage rate: 0.00878 ± 0.005
[3]
  pre-steady-state target cleavage rate: 0.0135 ± 0.0043

## UCCUGGAUGUCCUUGCAUAGAUAUUAGUUA
[1]; [4]
  pre-steady-state target cleavage rate: 0.00447 ± 0.0038

## UCCUGGAUCAGCUUGCAUAGUGUUUAGUUA
[1]; [4]
  pre-steady-state target cleavage rate: 0.2 ± 0.018
[1]; [5]
  pre-steady-state target cleavage rate: 0.00361 ± 0.003
[2]
  pre-steady-state target cleavage rate: 0.00696 ± 0.0045
[3]
  pre-steady-state target cleavage rate: 0.0156 ± 0.0035

## UCCUGGAUGUCGUAGCUUAGUAUUUAGUUA
[1]; [4]
  pre-steady-state target cleavage rate: 0.0118 ± 0.0046

## UCCUGGAUGAGCUUGCAUAGUAUUAUAGUUA
[1]; [4]
  pre-steady-state target cleavage rate: 0.185 ± 0.022
[1]; [5]
  pre-steady-state target cleavage rate: 0.00494 ± 0.0026
[2]
  pre-steady-state target cleavage rate: 0.0249 ± 0.011
[3]
  pre-steady-state target cleavage rate: 0.0159 ± 0.0056

## UCCUGGAUGUCGAUUCAUAGUAUUUAGUUA
[1]; [4]
  pre-steady-state target cleavage rate: 0.0157 ± 0.0044

## UCCUGGAUCAGCUUGCAUAGUAUAUAGUUA
[1]; [4]
  pre-steady-state target cleavage rate: 0.268 ± 0.017
[1]; [5]
  pre-steady-state target cleavage rate: 0.00895 ± 0.0025
[2]
  pre-steady-state target cleavage rate: 0.0117 ± 0.0058
[3]
  pre-steady-state target cleavage rate: 0.0716 ± 0.02

## UCCUGGUACACCUUGCAUACUAUUUAGUUA
[1]; [4]
  pre-steady-state target cleavage rate: 0.228 ± 0.072

## UCCUCCUACAGGAUGCAUAGUAUUUUCAAA
[1]; [4]
  pre-steady-state target cleavage rate: 0.0564 ± 0.017
[2]
  pre-steady-state target cleavage rate: < 0.0001
[3]
  pre-steady-state target cleavage rate: 0.00259 ± 0.0025

## UCCUGGUACAGCUUGCAUAGUAUAAUGAAA
[1]; [4]
  pre-steady-state target cleavage rate: 0.0203 ± 0.0077
